# Results: PubChem BioAssay (NCI)
# The panel holds about 83,000 compounds, 20% with a hit somewhere; the sample as a whole holds those more often.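 The endpoint reported here, percent growth, reads 100 for growth as untreated, 0 for no net growth and -100 for all cells dead.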 A number with no mark means an inactive call. Calls of active or inactive are those of the source. The calls were made as follows: active = growth percent below 10; inactive = the rest.
# Legend:
# Experiment in all cases: NCI-60 one-dose screen, 48 h (100 = growth as untreated, 0 = no growth, -100 = all killed)
# Settings in all cases: 10 µM unless noted
# NCI-H23 lung = tested on: NCI-H23 lung
# NCI-H226 lung = tested on: NCI-H226 lung
# NCI-H322M lung = tested on: NCI-H322M lung
# HOP-62 NSCLC = tested on: HOP-62 NSCLC
# NCI-H460 lung = tested on: NCI-H460 lung
# HOP-92 NSCLC = tested on: HOP-92 NSCLC
# NCI-H522 lung = tested on: NCI-H522 lung
# A549/ATCC NSCLC = tested on: A549/ATCC NSCLC
# 786-0 renal = tested on: 786-0 renal
# COLO 205 colon = tested on: COLO 205 colon
# DU-145 prostate = tested on: DU-145 prostate
# K-562 leukemia = tested on: K-562 leukemia
# MALME-3M melanoma = tested on: MALME-3M melanoma
# MDA-MB-231 breast = tested on: MDA-MB-231 breast
# RXF 393 renal = tested on: RXF 393 renal
# SF-268 CNS = tested on: SF-268 CNS
# SF-295 CNS = tested on: SF-295 CNS
# UACC-257 melanoma = tested on: UACC-257 melanoma
# M14 melanoma = tested on: M14 melanoma
# SF-539 CNS = tested on: SF-539 CNS
Compound,growth (NCI-H23 lung),growth (NCI-H226 lung),growth (NCI-H322M lung),growth (HOP-62 NSCLC),growth (NCI-H460 lung),growth (HOP-92 NSCLC),growth (NCI-H522 lung),growth (A549/ATCC NSCLC),growth (786-0 renal),growth (COLO 205 colon),growth (DU-145 prostate),growth (K-562 leukemia),growth (MALME-3M melanoma),growth (MDA-MB-231 breast),growth (RXF 393 renal),growth (SF-268 CNS),growth (SF-295 CNS),growth (UACC-257 melanoma),growth (M14 melanoma),growth (SF-539 CNS)
COc1ccc(C2=CC(c3cc(OC)c(OC)c(OC)c3)NC(=O)N2)cc1OC (configuration not stated),27.3%,64.3%,-9.67% (active),32.6%,1.25% (active),6.24% (active),-8.71% (active),19%,27.9%,-24.1% (active),-17.1% (active),10.6%,11.2%,21.8%,0.616% (active),32.2%,6.53% (active),57.2%,17.2%,
CCCOC(=O)n1cccc1,99%,104%,135%,94.3%,110%,97%,112%,96.8%,98.5%,107%,108%,115%,147%,99%,102%,98.4%,122%,102%,101%,
COc1ccc(-c2ccc(-c3ccc(C(=N)N)cn3)s2)cc1OC,94%,96.3%,97.7%,91.4%,99.5%,69.3%,100%,100%,100%,103%,97.5%,41.8%,94.9%,89%,121%,101%,99.1%,114%,97.4%,83.4%
COc1cc(-c2nn(-c3cccc(NC(=O)c4ccccc4)c3)cc2-c2ccncc2)ccc1Cl,33.8%,39.1%,52.3%,27.1%,2.74% (active),9.19% (active),-29.6% (active),4.81% (active),21.3%,2.21% (active),11.6%,2.59% (active),22.4%,5.8% (active),-19.2% (active),18.7%,,8.64% (active),,-15% (active)
Brc1ccc(-c2[nH]ncc2-c2c[nH]c3ccccc23)cc1,92.5%,92.8%,99.7%,111%,98.1%,63.2%,107%,93.6%,102%,109%,108%,88.4%,90.6%,67.7%,103%,89%,96.2%,91.6%,89.7%,93.3%
Cc1ccc(S(=O)(=O)/C(=C\c2ccc(Cl)cc2)C(=O)c2ccccc2)cc1,102%,97.9%,101%,104%,106%,94.6%,96.3%,106%,103%,102%,113%,96.1%,107%,103%,104%,103%,93.1%,114%,102%,122%
COc1cccc(/C=C2\Oc3cc(OCCCN4CCCC4)ccc3C2=O)c1,88%,95.4%,88.2%,98.1%,78.4%,74.1%,92.2%,91%,74.4%,86.7%,94.7%,-35.5% (active),98.9%,76.7%,81%,88.3%,91.1%,102%,65.9%,76.1%
COc1cc(NC(=O)SC2=NCCS2)cc(OC)c1,95%,98.7%,110%,108%,101%,84.7%,86.4%,101%,101%,109%,101%,93.6%,102%,110%,120%,106%,113%,104%,103%,90.6%
Nc1nc(=O)c2ccccc2s1,109%,112%,108%,98.2%,115%,94.5%,122%,111%,103%,107%,124%,122%,110%,109%,118%,113%,105%,118%,107%,
CCN(CC)CCOc1ccc(/C(=C(/C)c2ccccc2)c2ccc(OC(C)=O)cc2)cc1,95.7%,105%,100%,106%,107%,81%,102%,117%,98.6%,113%,105%,87.2%,99.1%,108%,100%,93.2%,103%,120%,98.3%,101%
COc1cc(C2CC(c3ccc4c(c3)OCO4)=NN2C=O)cc(OC)c1OC (configuration not stated),59.9%,58.3%,14.1%,36.7%,15.3%,74.6%,-3.85% (active),46.2%,37.4%,12.6%,31.7%,17.6%,-3.87% (active),68%,45.7%,44.8%,-1.84% (active),65.3%,26.7%,
CN(C)CCCC(C#N)c1ccccc1 (configuration not stated),103%,107%,115%,103%,116%,105%,119%,105%,97.9%,119%,122%,99.1%,131%,112%,115%,114%,110%,104%,104%,
CN1CCN(CCCOc2ccc3nc(Nc4ccc(Cl)c(C(F)(F)F)c4)ccc3c2)CC1,67.3%,88.9%,53.6%,57.8%,44.4%,43%,90.2%,55.3%,68.6%,-40.7% (active),54.1%,-28.2% (active),55.9%,-12.9% (active),58.8%,59.7%,56%,,-11.6% (active),47%
Nc1cccc(Cl)c1N,85.2%,101%,99.5%,108%,101%,106%,71.1%,109%,110%,104%,117%,102%,116%,99.3%,121%,104%,118%,113%,104%,90.4%
COc1cccc(-c2nc3sccn3c2-c2ccnc(NCCCNS(=O)(=O)c3ccc(C(F)(F)F)cc3)c2)c1,70.4%,59.4%,79.4%,91.3%,52.4%,68.9%,68.4%,44.1%,58.6%,70.2%,65.4%,28.1%,86.4%,62.1%,65.6%,45.9%,44.3%,61.7%,47.7%,55.1%
